Measured values published in PubChem BioAssay (Tox21).
Several values for one entry are separate records, joined by “and”; a condition that tells them apart may be missing. Identical values can stand only once. Inconclusive results are not listed. The source holds several records for some structures; these can differ, active in one and inactive in another. Activity calls are given as the source filed them. Unless noted, calls follow the shape of the dose curve; as a rule, active = well fitted curve in the direction sought with a large enough effect in the repeat runs; inconclusive = weak or mixed curves; inactive = no such curve, though single readings can be large; an effect the other way counts as inactive or inconclusive.

Columns and labels:
[1] = qHTS assay for small molecule agonists of the p53 signaling pathway (AID 651631; calls by dose curve; also: nearly all actives have a fitted effect of over 15% in size)
How it was run: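 HCT-116 cells carrying a beta-lactamase reporter under p53 response elements were dosed with compound for 16 h at 37 °C. LiveBLAzer B/G FRET substrate was then added for 2 h at room temperature, and fluorescence intensity was read to detect pathway agonism.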

[2] = qHTS assay for small molecules that induce genotoxicity in human embryonic kidney cells expressing luciferase-tagged ATAD5 (AID 651632); also: nearly all actives have a fitted effect of over 15% in size
How it was run: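 Luminescent reporter readout, HEK293T ATAD5-luc line: 16 hr drug exposure (37C, 5% CO2) followed by Amplite, 30 min RT.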

[3] = qHTS assay for small molecules that induce genotoxicity in human embryonic kidney cells expressing luciferase-tagged ATAD5 - cell viability (AID 651634; calls by dose curve; also: nearly all actives have a fitted effect of over 25% in size)
How it was run: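 Viability read: CellTiter-Fluor fluorescence, 30 min at 37C. Cells: HEK293T, luciferase-tagged ATAD5. Exposure: 15.5 hr, 37C, 5% CO2, compound or DMSO vehicle.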

[4] = qHTS assay for small molecule disruptors of the mitochondrial membrane potential - cell viability (AID 720634; calls by dose curve;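 also: human HepG2 liver cancer cells; series mostly up to about 83 µM; nearly all actives have a fitted effect of over 20% in size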)
How it was run: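 HepG2, 1 hr compound, 37 C. ATP luminescence via CellTiter-Glo, 30 min RT, same well as m-MPI.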

[5] = qHTS assay for small molecule disruptors of the mitochondrial membrane potential (AID 720635); also: potency is read from the fitted curve at half-maximal effect
How it was run: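 HepG2 cells exposed to compound 1 hr at 37C, then Mito-MPS dye 30 min. Ratio read of aggregate (540/590 nm) versus monomer (490/535 nm) fluorescence.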

[6] = qHTS assay to test for compound auto fluorescence at 590 nm (red) in HepG2 cells (AID 720674)
How it was run: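 Fluorescence at 590 nm emission following 540 nm excitation was recorded from HepG2 wells one hour after compound transfer, with DMSO-only wells as vehicle and Rose Bengal sodium equivalency as the scale.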

[7] = qHTS assay to test for compound auto fluorescence at 535 nm (green) in HepG2 cells (AID 720675)
[8] = qHTS assay to test for compound auto fluorescence at 460 nm (blue) in HEK293 cells (AID 720678)
How it was run: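 Cells were seeded and left to adhere for 4-5 hr at 37C. Compounds were then pin-transferred. After an overnight incubation at 37C under 5% CO2, intrinsic fluorescence at 405/460 nm was measured and referenced to triamterene.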

[9] = qHTS assay to test for compound auto fluorescence at 590 nm (red) in HEK293 cells (AID 720679)
How it was run: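 Each well held 2,000 HEK293 cells in medium containing 10% dialyzed FBS. Following 4-5 hr attachment at 37C, 23 nL test compound or DMSO was added; plates sat overnight, and red fluorescence (540/590nm) was recorded.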

[10] = qHTS assay for small molecule agonists of the p53 signaling pathway - cell viability (AID 651633; calls by dose curve;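 also: p53RE-bla HCT reporter cells with a stable beta-lactamase p53 reporter; series mostly up to about 83 µM; nearly all actives have a fitted effect of over 30% in size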)
How it was run: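 p53RE-bla cells were treated with compound for 16 hours at 37 C. Cytotoxicity was then measured as CellTiter-Glo luminescence after 30 min at room temperature.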
% is scaled to controls: 0 for no effect and ±100 for the full control effect.

Cc1ccccc1O
inactive: outcome [1] | outcome [2] | outcome [3] | Potency [4] | Potency [5] | outcome [6] | outcome [7] | outcome [8] | outcome [9]

O=[N+]([O-])c1ccc(Oc2ccc(Cl)cc2Cl)cc1
inactive: outcome [1] | outcome [2] | outcome [10] | outcome [3] | Potency [4] | outcome [6] | outcome [7] | outcome [8] | outcome [9]
active: Potency [5] 54.8 µM and 30.6 µM

O=[N+]([O-])c1ccccc1
inactive: outcome [1] | outcome [2] | outcome [10] | outcome [3] | Potency [4] | Potency [5] | outcome [6] | outcome [7] | outcome [8] | outcome [9]

CC(C)N1C(=O)c2ccccc2NS1(=O)=O
inactive: outcome [1] | outcome [2] | outcome [10] | outcome [3] | Potency [4] | outcome [6] | outcome [7] | outcome [8] | outcome [9]
inactive and 48.6 µM (active): Potency [5]

CCCN(CCC)N=O
inactive: outcome [1] | outcome [2] | outcome [3] | Potency [4] | Potency [5] | outcome [6] | outcome [7] | outcome [8] | outcome [9]

Clc1ccc(Cl)cc1
inactive: outcome [1] | outcome [2] | outcome [3] | Potency [4] | Potency [5] | outcome [6] | outcome [7] | outcome [8] | outcome [9]

O=c1[nH]c2ccccc2c(=O)o1
inactive: outcome [1] | outcome [2] | outcome [10] | outcome [3] | Potency [4] | Potency [5] | outcome [6] | outcome [7] | outcome [8] | outcome [9]

COCCl
inactive: outcome [1] | outcome [2] | outcome [3] | Potency [4] | Potency [5] | outcome [6] | outcome [7] | outcome [8] | outcome [9]

CNC(=O)Oc1ccccc1OC(C)C
inactive: outcome [1] | outcome [2] | outcome [10] | outcome [3] | Potency [4] | Potency [5] | outcome [6] | outcome [7] | outcome [8] | outcome [9]

C=C(C)CCl
inactive: activation [1] -2.09% [at 8.3 µM] | outcome [2] | outcome [10] | outcome [3] | Potency [4] | Potency [5] | outcome [6] | outcome [7] | outcome [8] | outcome [9]

NCC(O)c1ccc(O)cc1 (stereo not drawn)
inactive: outcome [1] | outcome [2] | outcome [10] | outcome [3] | Potency [4] | Potency [5] | outcome [6] | outcome [7] | outcome [8] | outcome [9]

O=S(=O)(c1ccc(Cl)cc1)c1cc(Cl)c(Cl)cc1Cl
inactive: outcome [2] | outcome [10] | outcome [3] | Potency [4] | outcome [6] | outcome [7] | outcome [8] | outcome [9]
active: Potency [5] 12.2 µM and 13.7 µM

c1ccc(OP(Oc2ccccc2)Oc2ccccc2)cc1
inactive: outcome [1] | outcome [2] | outcome [3] | Potency [4] | outcome [6] | outcome [7] | outcome [8] | outcome [9]

c1ccc2c(c1)Oc1ccccc1O2
inactive: outcome [2] | outcome [10] | outcome [3] | Potency [4] | Potency [5] | outcome [6] | outcome [7] | outcome [8] | outcome [9]

CCCCN(CC)C(=O)SCCC
inactive: outcome [2] | outcome [10] | outcome [3] | Potency [4] | Potency [5] | outcome [6] | outcome [7] | outcome [8] | outcome [9]

Nc1ccc(Cc2ccc(N)cc2)cc1
inactive: outcome [2] | outcome [10] | outcome [3] | Potency [4] | Potency [5] | outcome [6] | outcome [7] | outcome [8] | outcome [9]

O=S(=O)(c1ccc(O)cc1)c1ccc(O)cc1
inactive: outcome [2] | outcome [10] | outcome [3] | Potency [4] | outcome [6] | outcome [7] | outcome [8] | outcome [9]

CCNc1nc(NC(C)(C)C)nc(SC)n1
inactive: outcome [1] | outcome [2] | outcome [3] | Potency [4] | outcome [6] | outcome [7] | outcome [8] | outcome [9]
active: Potency [5] 27.3 µM

CCOP(=S)(OCC)SCCSCC
inactive: outcome [1] | outcome [2] | outcome [3] | Potency [4] | outcome [6] | outcome [7] | outcome [8] | outcome [9]

CCN(CC)CCO
inactive: outcome [2] | outcome [10] | outcome [3] | Potency [4] | Potency [5] | outcome [6] | outcome [7] | outcome [8] | outcome [9]

CN(N=O)c1ccccc1
inactive: outcome [2] | outcome [10] | outcome [3] | Potency [4] | Potency [5] | outcome [6] | outcome [7] | outcome [8] | outcome [9]

CN1C(=O)CN=C(c2ccccc2)c2cc(Cl)ccc21
inactive: outcome [1] | outcome [10] | outcome [3] | Potency [4] | Potency [5] | outcome [6] | outcome [7] | outcome [8] | outcome [9]

O=[N+]([O-])c1ccc([As](=O)(O)O)cc1
inactive: outcome [2] | outcome [10] | outcome [3] | Potency [4] | Potency [5] | outcome [6] | outcome [7] | outcome [8] | outcome [9]

CCOP(OCC)OCC
inactive: outcome [2] | outcome [10] | outcome [3] | Potency [4] | Potency [5] | outcome [6] | outcome [7] | outcome [8] | outcome [9]

CCC[CH2][Sn]([Cl])([Cl])[Cl]
inactive: outcome [1] | outcome [2] | outcome [3] | Potency [4] | Potency [5] | outcome [6] | outcome [7] | outcome [8] | outcome [9]

CC1OC(C)OC(C)O1 (stereo not drawn)
inactive: outcome [2] | outcome [10] | outcome [3] | Potency [4] | Potency [5] | outcome [6] | outcome [7] | outcome [8] | outcome [9]
